Results filed as inconclusive are left out. The source made the active and inactive calls. Calls follow the shape of the dose curve; as a rule, active = well fitted curve in the direction sought with a large enough effect in the repeat runs; inconclusive = weak or mixed curves; inactive = no such curve, though single readings can be large; an effect the other way counts as inactive or inconclusive.
What was measured:
[1] = qHTS RealTime-Glo MT Cell Viability Assay in HEK293 cells - 16 hour (AID 1224872); also: top concentration of the series differs between compounds; nearly all actives have a fitted effect of over 50% in size
How it was run: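 HEK293 cells seeded with NanoLuc/prosubstrate reagent, rested 5 h at 37 C, then dosed and kept at 37 C up to 40 h. Nonlytic real-time luminescence from viable cells read at 0, 8, 16, 24, 32 and 40 h.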

[2] = qHTS RealTime-Glo MT Cell Viability Assay in HepG2 cells - 8 hour (AID 1224873); also: nearly all actives have a fitted effect of over 55% in size
How it was run: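 HepG2 cells (600/well) mixed with RealTime-Glo MT reagent, settled 5 h at 37 C/5% CO2 before compound addition. Nonlytic NanoLuc luminescence from viable-cell prosubstrate reduction read repeatedly during 40 h treatment at 37 C.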

[3] = qHTS RealTime-Glo MT Cell Viability Assay in HEK293 cells - 40 hour (AID 1224874); details: RealTime-Glo luminescence; max response: stronger effect = lower value; also: nearly all actives have a fitted effect of over 50% in size
How it was run: (§1)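 Luminescence readout at each listed time point; HEK293, 600 cells/well, RealTime-Glo MT reagent added with cells; compounds pinned (23 nL in DMSO) after 5 h at 37 C; continuous culture at 37 C.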

[4] = A CellTox Green Cytotoxicity Assay to monitor cytotoxicity in HEK293 cells - 24 hour (AID 1224875); also: series mostly up to about 77 µM; nearly all actives have a fitted effect of over 45% in size
How it was run: (§2)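 Read-out: fluorescence of a cell-impermeant cyanine dye staining DNA of dead cells, proportional to cytotoxicity. HEK293, 600 cells/well with reagent, compound (23 nL DMSO) added after 5 h; reads at 0, 8, 16, 24, 32, 40 h.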

[5] = A CellTox Green Cytotoxicity Assay to monitor cytotoxicity in HepG2 cells - 16 hour (AID 1224876); also: nearly all actives have a fitted effect of over 45% in size
How it was run: (§3)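 HepG2, 600 cells/well premixed w/ CellTox Green; 5 h settle, 37 C/5% CO2; pintool cpd add (DMSO); 37 C, 40 h; fluorescence read at 0, 8, 16, 24, 32, 40 h.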

[6] = A CellTox Green Cytotoxicity Assay to monitor cytotoxicity in HepG2 cells - 24 hour (AID 1224878); also: nearly all actives have a fitted effect of over 45% in size
How it was run: as §3

[7] = A CellTox Green Cytotoxicity Assay to monitor cytotoxicity in HepG2 cells - 40 hour (AID 1224879); also: nearly all actives have a fitted effect of over 40% in size
How it was run: as §3

[8] = qHTS RealTime-Glo MT Cell Viability Assay in HEK293 cells - 0 hour (AID 1224880); also: top concentration of the series differs between compounds; nearly all actives have a fitted effect of over 45% in size
How it was run: as §1

[9] = A CellTox Green Cytotoxicity Assay to monitor cytotoxicity in HEK293 cells - 32 hour (AID 1224881); also: nearly all actives have a fitted effect of over 40% in size
How it was run: as §2

[10] = qHTS RealTime-Glo MT Cell Viability Assay in HepG2 cells - 32 hour (AID 1224877); also: nearly all actives have a fitted effect of over 55% in size
How it was run: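 HepG2 cells (600/well) were dispensed with RealTime-Glo reagents, incubated 5 h at 37 °C, then treated with compounds in DMSO for up to 40 h. Nonlytic NanoLuc luminescence reflecting viable cells was read at each stated time point.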
% is scaled to controls: 0 for no effect and ±100 for the full control effect.

Nc1ccncc1N
inactive: Potency [1] | outcome [2] | max response [3] 13% | outcome [4] | outcome [5] | outcome [6] | Potency [7] | Potency [8] | outcome [9]

CN1CCN(c2cc3c(nn2)Oc2ccccc2N3C)CC1
inactive: activity change, negative = cytotoxicity [1] 0.378% [at 15.8 µM] | viability change, negative = cytotoxic [2] -9.11% [at 15.8 µM] | max response [3] -0.461% | activity change [4] -12.9% [at 15.8 µM] | cytotoxicity increase [5] -0.721% [at 15.8 µM] | cytotoxicity [6] -2.46% [at 15.8 µM] | cytotoxicity increase [7] -1.51% [at 15.8 µM] | activity change, negative = cytotoxicity [8] -0.369% [at 15.8 µM]

CCC(C)(CN(C)C)OC(=O)c1ccccc1 (centres undefined)
inactive: Potency [1] | outcome [2] | max response [3] 12.1% | outcome [4] | outcome [5] | Potency [10] | Potency [7] | Potency [8] | outcome [9]

CC(=O)N[C@H]1[C@H]([C@H](O)[C@H](O)CO)OC(C(=O)O)=C[C@@H]1N=C(N)N
inactive: Potency [1] | outcome [2] | max response [3] 2.18% | outcome [4] | outcome [5] | Potency [10] | Potency [7] | Potency [8] | outcome [9]

O=C(O)Cc1csc(-c2ccc(Cl)cc2)n1
inactive: Potency [1] | outcome [2] | max response [3] 1.2% | outcome [4] | outcome [5] | outcome [6] | Potency [7] | Potency [8] | outcome [9]

O=C(c1ccccc1)C1(O)CCCCC1
inactive: Potency [1] | outcome [2] | max response [3] -2.37% | outcome [4] | outcome [5] | outcome [6] | Potency [7] | Potency [8]

CN(C)CCCN(C)CCCN(C)C
inactive: Potency [1] | outcome [2] | max response [3] -6.89% | outcome [4] | outcome [5] | outcome [6] | Potency [7] | Potency [8] | outcome [9]

CCC(C)(CCCC(C)C)OC(C)=O (centres undefined)
inactive: Potency [1] | outcome [2] | max response [3] 6.35% | outcome [4] | outcome [5] | outcome [6] | Potency [7] | Potency [8] | outcome [9]

Nc1ccn([C@@H]2O[C@H](CO)[C@@H](O)C2O)c(=O)n1 (some centres undefined)
inactive: Potency [1] | outcome [2] | max response [3] 6.25% | outcome [4] | outcome [5] | outcome [6] | Potency [7] | Potency [8] | outcome [9]

CCOC(=O)C(=O)CCCCCCl
inactive: Potency [1] | outcome [2] | max response [3] 4.01% | outcome [5] | Potency [10] | outcome [6] | Potency [7] | Potency [8] | outcome [9]

CCCCS(=O)(=O)N[C@@H](Cc1ccc(OCCCCC2CCNCC2)cc1)C(=O)O
inactive: Potency [1] | outcome [2] | max response [3] -0.348% | outcome [5] | Potency [10] | outcome [6] | Potency [7] | Potency [8]

C=CC(C)(CCC=C(C)C)OC(=O)CC (centres undefined)
inactive: Potency [1] | outcome [2] | max response [3] -1.4% | outcome [4] | outcome [5] | outcome [6] | Potency [8] | outcome [9]

CC(C#N)(CCC(=O)O)N=NC(C)(C#N)CCC(=O)O (centres undefined)
inactive: Potency [1] | outcome [2] | max response [3] 3.09% | outcome [4] | outcome [5] | outcome [6] | Potency [8] | outcome [9]

CN(C)C(=O)Oc1ccc[n+](C)c1
inactive: Potency [1] | outcome [2] | max response [3] 5.97% | outcome [5] | Potency [10] | outcome [6] | Potency [7] | Potency [8] | outcome [9]

CC1OC1C1CCC2(C)OC2C1 (centres undefined)
inactive: Potency [1] | outcome [2] | max response [3] 1.23% | outcome [4] | Potency [10] | Potency [8] | outcome [9]

CCCn1cc[n+](C)c1C
inactive: Potency [1] | outcome [2] | max response [3] 0.77% | outcome [4] | outcome [5] | Potency [7] | Potency [8] | outcome [9]

CC(C)CC(C)(N)C#N (centres undefined)
inactive: Potency [1] | outcome [2] | max response [3] 5.01% | outcome [4] | outcome [5] | Potency [8] | outcome [9]

CCOC(=O)c1cnc2c(cnn2CC)c1NN=C(C)C
inactive: Potency [1] | outcome [2] | max response [3] -11.3% | outcome [5] | Potency [10] | outcome [6] | Potency [7] | Potency [8] | outcome [9]

CCCCCC(=O)OCCc1ccccc1
inactive: Potency [1] | outcome [2] | max response [3] 5.56% | outcome [4] | outcome [5] | outcome [6] | Potency [8] | outcome [9]

C1CCC2=NCCCN2CC1
inactive: Potency [1] | outcome [2] | max response [3] 20.2% | outcome [5] | Potency [10] | outcome [6] | Potency [7] | Potency [8] | outcome [9]

CC(C)NNC(=O)c1ccncc1
inactive: Potency [1] | outcome [2] | max response [3] 9.38% | outcome [4] | outcome [5] | Potency [7] | Potency [8] | outcome [9]

Cc1c(N)c(=O)n(-c2ccccc2)n1C
inactive: Potency [1] | outcome [2] | max response [3] -5.41% | outcome [4] | Potency [10] | Potency [8] | outcome [9]

COc1ccccc1OCC1CNC(=O)O1 (centres undefined)
inactive: Potency [1] | outcome [2] | max response [3] 8.57% | outcome [4] | outcome [5] | outcome [6] | Potency [8]

Clc1cc(Cl)cc(Cl)c1
inactive: Potency [1] | outcome [2] | max response [3] 12.7% | outcome [4] | outcome [5] | Potency [8] | outcome [9]

O=C(CO)[C@@H](O)[C@H](O)[C@@H](O)CO
inactive: Potency [1] | outcome [2] | max response [3] 5.66% | outcome [4] | Potency [10] | Potency [8]

Source: PubChem BioAssay (Tox21)
